Assay results: PubChem BioAssay (Tox21)
Active and inactive are the calls of the source. Calls follow the shape of the dose curve; as a rule, active = well fitted curve in the direction sought with a large enough effect in the repeat runs; inconclusive = weak or mixed curves; inactive = flat fitted curve, though single readings scatter.

Assay: qHTS assay to test for compound auto fluorescence at 590 nm (red) in HepG2 cell free culture (AID 720684)
Conditions: cell-free medium autofluorescence, red 540/590 nm; series mostly up to 91.3 µM
Excerpt: U.S. Tox21 Program National Center for Advancing Translational Sciences [NCATS] NIH Chemical Genomics Center [NCGC] U.S. Environmental Protection Agency [EPA] National Institutes of Environmental Health Sciences [NIEHS] National Toxicology Program [NTP] U.S. Food and Drug Administration [FDA] Tox21 Assay Overview: Compound auto fluorescence often interferes with screening of the compound library against various biological targets and signaling pathways. Some of these compounds may have fluorophoric properties. Such properties may interfere with the assay outputs resulting in false positives and/or negatives. To decrease such complications and ensure the compound activities are relevant in terms of biological response, the Tox21 10K compound library was screened for auto fluorescence. From the fluorophores used as reporter signals in our screening assays, the auto fluorescence equivalencies of compounds against three fluorophores have been evaluated: Triamterene, Fluorescein and Rose Bengal sodium for blue, green and red fluorescence, respectively. The fluorescence intensities were measured using Excitation/Emission wavelengths at 405/460nm, 485/535nm and 540/590nm for blue, green and red labels, respectively. This assay includes the red fluorescence data.
Tox21 Assay Protocol Summary: 5 uL of culture medium (MEM containing 10% FBS) per well was dispensed into black wall/clear bottom 1536-well plates using a Multidrop Combi Dispenser (ThermoFisher Scientific, Waltham, MA). After 23 nL compound or DMSO vehicle was transferred into assay plate by a pintool work station (Kalypsys, San Diego, CA), fluorescence intensities in the assay plates were measured by an Envision (PerkinElmer, Shelton, CT) plate reader using three labels for measuring blue, green and red fluorescence at […] 460, 535 and 590nm respectively.

| Structure (SMILES) | outcome |
| --- | --- |
| Cc1cccc(C)c1O | inactive |
| O=C(O)CN(CC(=O)O)CC(=O)O | inactive |
| CC1(C)O[C@@H]2[C@@H](CO[C@@]3(COS(N)(=O)=O)OC(C)(C)O[C@@H]23)O1 | inactive |
| CN/C(=C\[N+](=O)[O-])NCCSCc1ccc(CN(C)C)o1 | inactive |
| NC(=O)N1c2ccccc2C=Cc2ccccc21 | inactive |
| CCCCC/C(C=O)=C\c1ccccc1 | inactive |
| O=[N+]([O-])c1ccc(O)cc1 | inactive |
| C[C@]12C=CC(=O)C=C1CC[C@@H]1[C@@H]2C(=O)C[C@@]2(C)[C@H]1CC[C@]2(O)C(=O)CO | inactive |
| Nc1ccc(N=Nc2ccccc2)c(N)n1 | inactive |
| CN(C)Cc1cc(CN(C)C)c(O)c(CN(C)C)c1 | inactive |
| COCC(C)N (stereo not given) | inactive |
| CC(C)=CCC/C(C)=C/CO | inactive |
| C=C(C)C(N)=O | inactive |
| Cc1ccc(O)c(-n2nc3ccccc3n2)c1 | inactive |
| CC(=O)OC/C=C(C)/C=C/C=C(C)/C=C/C1=C(C)CCCC1(C)C | inactive |
| CC(=O)c1ccc(S(=O)(=O)NC(=O)NC2CCCCC2)cc1 | inactive |
| C/C=C/c1ccc(O)c(OC)c1 | inactive |
| COC(=O)c1ccc(O)cc1 | inactive |
| CC(C)CC(C)CC(O)CC(C)C (stereo not given) | inactive |
| Cc1c(N(C)CS(=O)(=O)O)c(=O)n(-c2ccccc2)n1C | inactive |

| Structure (SMILES) | outcome |
| --- | --- |
| CC(C)(C)CC(C)(C)c1ccc(O)c(-n2nc3ccccc3n2)c1 | inactive |
| CC(=O)CCC(C)C | inactive |
| CC(=O)/C=C/C1=C(C)CCCC1(C)C | inactive |
| C=C(C)OC(C)=O | inactive |
| CCN1CCCC1=O | inactive |
| COc1cc2c(c(OC)c1OC)-c1ccc(OC)c(=O)cc1[C@@H](NC(C)=O)CC2 | inactive |
| COc1ccc(C(=O)c2ccccc2)c(O)c1 | inactive |
| C1CNCCN1 | inactive |
| CCCCOC(=O)CCCCCCCCC(=O)OCCCC | inactive |
| CCOC(=O)C(C)(C)Oc1ccc(Cl)cc1 | inactive |
| CCn1cc(C(=O)O)c(=O)c2ccc(C)nc21 | inactive |
| O=C(O)Cc1cccc2ccccc12 | inactive |
| NCCNc1cccc2ccccc12 | inactive |
| O=c1cc[nH]c(=O)[nH]1 | inactive |
| C=CCOC(=O)CC(C)C | inactive |
| COCCOCCOC | inactive |
| COc1cc(C=O)ccc1O | inactive |
| CC(=O)Oc1ccccc1C(=O)O | inactive |
| OCCCc1ccccc1 | inactive |
| NC(N)=NC(N)=NCCc1ccccc1 | inactive |
